The supplement of paper PMC8726507
Unmarked numbers belong to inactive results.

Test system: Plasmodium falciparum NF54-HGL (transmission to Anopheles stephensi)
Assay: percentage of barcode signal found in uninfected mosquitoes (transmission-blocking activity); higher = stronger blocking of transmission to mosquito, active = 80 or more
Settings: gametocyte preincubation time 24 h, readout time post-feed 8 days
Procedure: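 The mixture was fed to Anopheles stephensi in 96-well plates as blood meals tagged with DNA-barcoded Asaia bacteria. Eight days later, mosquitoes were classed infected or uninfected by luminescence (mean + 5 SD of unfed controls). Barcodes were quantified by Luminex MagPlex-TAG in the pooled uninfected and infected Asaia cultures, background-corrected, and the score is % of barcode signal in uninfected mosquitoes = 100*Iu/(Iu+Ii).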

| SMILES | percentage of barcode signal found in uninfected mosquitoes (20 µM) | percentage of barcode signal found in uninfected mosquitoes (10 µM) |
| --- | --- | --- |
| Cc1cc(NCCc2ccccc2)nc(NC(=N)Nc2ccc(Cl)cc2)n1 | 75.8% | – |
| Cc1nn(C(=O)Nc2cccc(C(F)(F)F)c2)c(C)c1Sc1ncccn1 | 2.49% | – |
| c1ccc(Oc2ccc(-c3cc(N4CCNCC4)[nH]n3)cc2)cc1 | 27.2% | – |
| COc1ccc(Nc2ccccc2NC(=O)c2ccc(O)nc2)cc1 | – | 7.07% |
| c1ccc(Oc2ccc(-c3cncc(-c4ccc5[nH]ccc5c4)n3)cc2)cc1 | 29% | – |
| Cc1nc(-c2ccccn2)nc(N(C)CCc2ccccc2)c1Cl | 92% (active) | – |
| Cn1ncc2c(N3CCOCC3)nc(NCCc3c[nH]c4ccccc34)nc21 | – | 64.2% |
| CCc1nc2ccc(C(=O)NCc3ccc4c(c3)OCO4)cn2c1N(C)Cc1cccs1 | – | 22.1% |
| CCNC(=O)C(C)Nc1nc(-c2cccnc2)nc2sc(C)c(C)c12 (stereo unspecified) | 11.5% | – |
| CCC(=O)Nc1ccccc1C(=O)Nc1ccccn1 | – | 50% |
| CCS(=O)(=O)N(Cc1ccco1)Cc1cc2ccc(C)cc2nc1O | -1.14% | – |
| Nc1nccc2ccc(Oc3ccncc3)cc12 | 37.6% | – |
| O=C(NC1CCN(c2ccnc3ccccc23)C1)c1cccc(C(F)(F)F)c1 (stereo unspecified) | – | 71.6% |
| CS(=O)(=O)c1ccccc1C(=O)N(Cc1ccccc1)c1ccccc1 | – | 5.09% |
| Cc1nnc(NC(=O)c2cn(-c3ccccc3)nc2-c2ccccc2C)o1 | – | 81% (active) |
| CC(=O)NCC1CN(c2ccc(-c3ccc(CNCc4cn[nH]n4)cc3)c(F)c2)C(=O)O1 (stereo unspecified) | 9.84% | – |
